In the library only some 18% were active in any assay of this set; here they are far more common.
TDP1 cell noCPT – qHTS for Inhibitors of human tyrosyl-DNA phosphodiesterase 1 (TDP1): qHTS in cells in absence of CPT; DT40 Tdp1-/- hTDP1 cells, no CPT, ATP luminescence, 48 h; hit rate 15% among 420,000; Potency, µM (titrated, usually from 46.2 µM), without a hit: at the top dose activity change, negative = growth inhibition, hits mostly inhibitors; also: potency is read from the fitted curve at half-maximal effect; nearly all actives have a fitted effect of over 55% in size
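Chicken DT40 Tdp1-/- cells stably complemented with human TDP1 were seeded at 400 cells/well with DMSO in place of 20 nM camptothecin. After compound pinning, cells grew at least 48 hr at 37 °C; viability read by CellTiter-Glo luminescence.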
IL1B secr inh – inhibitors of inflammasome signaling (IL-1 beta secretion); THP-1 LPS/ATP IL-1B secretion, AlphaLISA, 16 h; stronger effect = lower value; activity change, % at 57.5 µM; hit rate 4.7% among 360,000; AID 743279; in the data active = activity change below about -50%; inconclusive = mostly about -30% to -49%
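THP-1 cells pretreated 1 hr with compounds (up to 57.5 uM final), then stimulated with LPS (250 ng/mL final) plus ATP (1.25 mM final); secreted IL-1B measured by AlphaLISA after 16 hr, decreased signal indicating inhibition.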
Six1-Eya2 inh – blocks human Six1 binding to Eya2; Q15475+O00167; AlphaScreen GST-Six1/His-Eya2 binding, biochemical; stronger effect = lower value; activity change, % (no concentration beside the values); hit rate 0.56% among 360,000; AID 651725; in the data active = activity change below about -65%; inconclusive = mostly about -30% to -63%
Target sequence (O00167 whole entry, looked up): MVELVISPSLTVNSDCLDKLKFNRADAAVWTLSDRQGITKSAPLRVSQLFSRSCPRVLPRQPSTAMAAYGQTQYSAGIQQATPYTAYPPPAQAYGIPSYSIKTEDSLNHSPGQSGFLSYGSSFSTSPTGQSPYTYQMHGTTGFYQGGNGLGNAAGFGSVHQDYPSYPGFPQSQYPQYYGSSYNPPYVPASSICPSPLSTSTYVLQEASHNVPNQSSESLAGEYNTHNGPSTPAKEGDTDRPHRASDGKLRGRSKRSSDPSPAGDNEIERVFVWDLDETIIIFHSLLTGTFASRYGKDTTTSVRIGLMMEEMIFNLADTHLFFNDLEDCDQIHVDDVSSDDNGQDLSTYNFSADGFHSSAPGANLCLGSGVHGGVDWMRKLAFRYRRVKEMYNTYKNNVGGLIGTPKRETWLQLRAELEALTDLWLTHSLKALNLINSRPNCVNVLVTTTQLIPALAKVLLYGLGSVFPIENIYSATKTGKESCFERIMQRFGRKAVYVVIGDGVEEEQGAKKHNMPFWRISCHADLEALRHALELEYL
Target sequence (Q15475 whole entry, looked up): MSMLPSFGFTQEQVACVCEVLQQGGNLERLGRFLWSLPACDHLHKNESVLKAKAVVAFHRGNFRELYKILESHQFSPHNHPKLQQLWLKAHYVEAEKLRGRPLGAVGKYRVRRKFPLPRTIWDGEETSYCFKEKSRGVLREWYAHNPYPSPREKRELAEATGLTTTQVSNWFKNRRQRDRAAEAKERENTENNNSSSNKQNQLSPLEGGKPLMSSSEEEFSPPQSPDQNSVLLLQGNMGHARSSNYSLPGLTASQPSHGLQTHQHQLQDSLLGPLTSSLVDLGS
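AlphaScreen with GST-Six1 and His-Eya2 (5X mix: 250 nM and 500 nM), glutathione donor and nickel acceptor beads; buffer 50 mM Tris pH 8.0, 300 mM NaCl, 1 mM TCEP; 1 h at 37 C in the dark.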
DT40 TDP1 CPT – growth inhibition of DT40 Tdp1-/-;hTDP1 cells with camptothecin (screen for TDP1 inhibitors); chicken DT40 Tdp1-/-;hTDP1 cells + 20 nM CPT, ATP luminescence, 48 h; Potency, µM (highest dose often 46.2 µM), for inactives: top-dose activity change, negative = growth inhibition, hits mostly inhibitors; hit rate 12% among 420,000; also: potency is read from the fitted curve at half-maximal effect; nearly all actives have a fitted effect of over 55% in size
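Chicken DT40 Tdp1-/- cells stably complemented with human TDP1 were seeded at 400 cells/well in medium containing 20 nM camptothecin, exposed to pin-transferred compounds, and grown at 37 °C for at least 48 hr. Viability was read as ATP luminescence.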
CtBP-E1A inh – CtBP/E1A binding inhibition; activity change, % (test concentration not listed); hit rate 0.49% among 340,000; AlphaScreen GST-E1A/His-CtBP binding, 1536-well; stronger effect = lower value; in the data active = activity change below about -65%; inconclusive = mostly about -30% to -63%
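Protein mix (5X: 125 nM each GST-E1A, His-CtBP) was incubated with pinned compound 2 h at 37 deg C in dark, in 50 mM Tris pH 8.0 buffer with 300 mM NaCl. Glutathione donor and nickel acceptor beads followed; AlphaScreen signal read after 1 h.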
TDP1 inh – blocks human tyrosyl-DNA phosphodiesterase 1; recombinant TDP1, AlphaScreen DNA substrate cleavage; Q9NUW8; Potency, µM (titrated, usually from 130 µM), without a hit: at the top dose activity change, negative = inhibition, most hits filed as inhibitors; hit rate 0.28% among 350,000; also: potency is read from the fitted curve at half-maximal effect; nearly all actives have a fitted effect of over 40% in size
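Steps: enzyme plus compound, 15 min RT; add biotin/phosphotyrosine-FITC oligonucleotide (15 nM final), react 5 min; add donor/acceptor beads (10 ug/ml final), 10 min; read AlphaScreen. Tdp1 at 1 nM final.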
Numbers without * were called inactive; i = inactive; ? = inconclusive; · = no result given; ! = not confirmed by another sample; [ ] = dose if it differs, or a comment. Unless noted, calls follow the shape of the dose curve; as a rule, active = well fitted curve in the direction sought with a large enough effect; inconclusive = small, poorly fitted or top-dose-only effect, or another doubt; inactive = no such curve, though single readings can be large; an effect the other way counts as inactive or inconclusive. % is scaled to controls: 0 for no effect and ±100 for the full control effect.

SMILES | TDP1 cell noCPT | IL1B secr inh | Six1-Eya2 inh | DT40 TDP1 CPT | CtBP-E1A inh | TDP1 inh
COc1ccc(OC)c(Nc2ncnc3c2cnn3-c2ccccc2)c1 | ? | -3 | -6 | -26% | -6 | 4%
O=C(Cc1ccccc1)NCC(=O)N/N=C/c1ccc([N+](=O)[O-])s1 | 15µM* | ? | -4 | 23µM* | -6 | 4%
OC(CNCc1ccco1)Cn1c2ccc(Br)cc2c2cc(Br)ccc21 (configuration not stated) | 18µM* | -59* | -10 | 15µM* | -13 | 6%
COCCSc1ccccc1C(=O)N1CCC(Cc2ccccc2)CC1 | -27% | -54* | -21 | ? | -6 | 7%
COc1ccc(C(=O)Nc2ccc(S(=O)(=O)N3CCOCC3)cc2)cc1 | -21% | 12 | -13 | -3% | -3 | ·
CC(Oc1ccc2c(c1)c1ccnc3c4ccccc4c(=O)n2c13)C(=O)NCCN1CCOCC1 (configuration not stated) | 7.3µM* | -51* | ? | 8.2µM* | ? | ·
CCOC(=O)CSc1nc2cc(S(=O)(=O)N3CCOCC3)ccc2n1CC | -17% | -90* | -1 | -14% | 9 | 7%
O=C1ON=C(c2ccccc2)/C1=C/c1ccc(-c2ccccc2[N+](=O)[O-])o1 | 15µM* | -110* | 5 | 12µM* | 11 | -5%
OCCN(CCO)c1ccc(C(c2ccccc2Cl)c2ccc(N(CCO)CCO)cc2Cl)c(Cl)c1 | 18µM* | ? | -15 | ? | 2 | 8%
Cc1cnc(=O)[nH]c1SCc1cccc(C(F)(F)F)c1 | -11% | 8 | 15 | 2% | · | 9%
O=C(Nc1ccccc1)c1ccc(S(=O)(=O)Nc2cccc(O)c2)cc1 | ? | -16 | -1 | ? | -1 | 4%
COc1ccc(OC)c(CNC(=O)CCCn2ccc3cc(S(=O)(=O)N4CCCC4)ccc32)c1 | ? | 2 | -3 | 15µM* | -5 | 4%
CCOC(=O)C1CCN(S(=O)(=O)c2ccc3c(c2)NC(=O)C(C)C(=O)N3)CC1 (configuration not stated) | 23µM*! | 41 | -1 | -12% | -7 | 9%
COc1cccc(CNC(=O)C(=O)NCCC2CCCCN2S(=O)(=O)c2ccccc2)c1 (configuration not stated) | ? | -3 | -1 | ? | -1 | ·
CC1CCCC/C1=N\NC(=S)Nc1ccccc1 (configuration not stated) | -3% | -7 | 3 | 0% | -7 | 8%
COc1cccc(/C(=N/O)C2CC2c2ccc(Cl)cc2)c1 (configuration not stated) | -17% | -88* | -2 | 5% | 0 | 3%
COc1ccccc1N1CCN(C(=O)c2cc3ccc4ccc(C)[nH]c4c3n2)CC1 | 21µM* | · | · | ? | · | 6%
COc1ccc(N2CCN(C(=O)c3ccc(N(C)S(=O)(=O)c4ccc(OC)cc4)cc3)CC2)cc1 | 16µM* | ? | -26 | ? | -19 | 8%
Cc1ccc(CSCC(=O)Nc2cc(S(=O)(=O)N3CCOCC3)ccc2OC(C)C)cc1 | 23µM* | -6 | -15 | ? | -1 | 1%
CC(C)c1ccc(CC(=O)N2CCC2(C)C(=O)Nc2ccc3c(c2)OCO3)cc1 (configuration not stated) | 18µM* | 29 | -12 | ? | -8 | ·
CN(C)/C=N/c1sc2c(c1C#N)CCCC2 | -19% | -13 | 2 | 9% | 23 | -3%
COC(=O)c1cc2sc(C)cc2n1CC(=O)Nc1ccc(C)c(C)c1 | ? | · | · | ? | · | 1%
CCN1CCC(N(Cc2ccc3c(c2)OCO3)C(=O)Nc2cc(Cl)ccc2C(=O)OC)CC1 | 7.3µM* | · | · | 13µM* | · | 4%
CCCCNC(=O)CCn1c(=O)c2ccccc2n(Cc2ccc(F)cc2)c1=O | ? | -14 | -18 | -26% | -7 | 1%
Cc1nnc(NC(=O)c2ccc3ccccc3c2)o1 | ? | -57* | ? | ? | ? | 4%
SMILES | TDP1 cell noCPT | IL1B secr inh | Six1-Eya2 inh | DT40 TDP1 CPT | CtBP-E1A inh | TDP1 inh
CN(Cc1ccccc1)C(=O)CNC(=O)C12CC3CC(CC(C3)C1)C2 | -13% | 9 | 4 | -19% | -7 | 0%
Nc1ccc(S(=O)(=O)N2CCc3ccccc32)cc1 | -25% | -5 | -5 | -23% | 7 | ·
CC1=Nc2cc(C(=O)NC(C)C)ccc2Sc2ccc(C)cc21 | 4.1µM* | · | · | 4.6µM* | · | -2%
CCC1CCCCN1S(=O)(=O)c1ccc(NC(=O)c2cccnc2)cc1 (configuration not stated) | ? | 59 | -18 | -21% | 18 | 8%
COc1ccc2c(C)nc(Nc3nc(C)cc(C)n3)nc2c1 | 3.3µM* | 10 | -1 | 2.9µM* | -5 | 2%
S=C1NCCN1CC1CCN(CCC23CC4CC(CC(C4)C2)C3)CC1 | ? | ? | 1 | ? | -3 | ·
COc1ccc([C@@H]2[C@@H]3C(=O)N(C(C)(C)C)C(=O)[C@@H]3[C@]3(Cc4ccc(Cl)cc4)C(=O)N(c4ccc(OC)cc4)C(=O)N23)cc1 | -15% | 3 | 0 | 0% | -5 | 4%
COc1ccc(-c2csc3ncnc(N4CCN(c5ccccc5OC)CC4)c23)cc1 | 18µM* | ? | -14 | ? | -28 | 3%[0.0935 µM]
CCn1c(SCC(=O)N(C)C)nc2cc(S(=O)(=O)N3CCOCC3)ccc21 | -8% | -2 | -1 | -10% | 6 | -9%
Cc1cccc2sc(NC(=O)c3cc(S(=O)(=O)N(C)C)ccc3N3CCCC3)nc12 | 18µM* | -124* | 0 | ? | -12 | 5%
COC(=O)CC1Oc2ccc(C)cc2NC1=O (configuration not stated) | 5% | 23 | 5 | -2% | 8 | -1%
Cc1noc(C)c1C(=O)OCC(=O)NCCc1ccccc1 | -6% | -4 | 0 | 0% | 2 | 0%
Cc1ccccc1C(=O)c1cccn1CC(=O)N1CCCCCC1 | ? | -16 | -4 | -24% | 3 | -7%
COc1ccccc1NS(=O)(=O)c1cccc(NC(=O)c2cc3ccccc3oc2=O)c1 | 18µM* | 22 | -4 | ? | · | 0%
Cc1ccc(-c2nc3c(C)cc(Br)cn3c2Cc2cccc(F)c2)cc1 | ? | 0 | 1 | ? | 1 | ·
Cc1ccc(NC(=O)c2oc3ccc(S(=O)(=O)N4CCCCCC4)cc3c2C)cc1Cl | -7% | · | · | -12% | · | 13%
